Measured values reported in PubChem BioAssay (Tox21).
Records with an inconclusive call do not appear. Calls of active or inactive are those of the source. Unless noted, the call rests on the fitted dose curve.

What was measured:
Aromatase (Homo sapiens) = Aromatase (Homo sapiens) (UniProt P11511); experiment: qHTS assay to identify aromatase inhibitors (AID 743083; active means well fitted curve in the direction sought with a large enough effect in the repeat runs; an effect the other way counts as inactive or inconclusive; further: nearly all actives have a fitted effect of over 55% in size; further: potency means the concentration at half of the fitted maximal effect)
Chain of Aromatase (Homo sapiens) (P11511 whole entry, looked up): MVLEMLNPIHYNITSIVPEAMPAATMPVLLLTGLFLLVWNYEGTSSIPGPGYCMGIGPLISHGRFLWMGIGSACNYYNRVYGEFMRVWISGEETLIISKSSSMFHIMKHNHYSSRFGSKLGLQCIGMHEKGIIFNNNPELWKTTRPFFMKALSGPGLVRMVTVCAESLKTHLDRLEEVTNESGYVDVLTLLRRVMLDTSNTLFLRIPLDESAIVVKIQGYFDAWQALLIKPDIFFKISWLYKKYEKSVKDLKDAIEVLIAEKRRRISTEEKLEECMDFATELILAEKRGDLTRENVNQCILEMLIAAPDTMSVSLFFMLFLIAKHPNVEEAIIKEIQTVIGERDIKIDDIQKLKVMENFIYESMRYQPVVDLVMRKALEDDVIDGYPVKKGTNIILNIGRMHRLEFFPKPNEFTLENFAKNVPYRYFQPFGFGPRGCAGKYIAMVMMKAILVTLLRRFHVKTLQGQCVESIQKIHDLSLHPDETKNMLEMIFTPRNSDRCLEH

[1] = target: Aryl hydrocarbon receptor (Homo sapiens) (UniProt P35869); experiment: qHTS assay to identify small molecule that activate the aryl hydrocarbon receptor (AhR) signaling pathway (AID 743085; active means well fitted curve in the direction sought with a large enough effect in the repeat runs; an effect the other way counts as inactive or inconclusive;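 further: HG2L7.5c1 human HepG2 liver cells with stably integrated DRE-driven firefly reporter; nearly all actives have a fitted effect of over 15% in size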)
Chain of Aryl hydrocarbon receptor (Homo sapiens) (P35869 whole entry, looked up): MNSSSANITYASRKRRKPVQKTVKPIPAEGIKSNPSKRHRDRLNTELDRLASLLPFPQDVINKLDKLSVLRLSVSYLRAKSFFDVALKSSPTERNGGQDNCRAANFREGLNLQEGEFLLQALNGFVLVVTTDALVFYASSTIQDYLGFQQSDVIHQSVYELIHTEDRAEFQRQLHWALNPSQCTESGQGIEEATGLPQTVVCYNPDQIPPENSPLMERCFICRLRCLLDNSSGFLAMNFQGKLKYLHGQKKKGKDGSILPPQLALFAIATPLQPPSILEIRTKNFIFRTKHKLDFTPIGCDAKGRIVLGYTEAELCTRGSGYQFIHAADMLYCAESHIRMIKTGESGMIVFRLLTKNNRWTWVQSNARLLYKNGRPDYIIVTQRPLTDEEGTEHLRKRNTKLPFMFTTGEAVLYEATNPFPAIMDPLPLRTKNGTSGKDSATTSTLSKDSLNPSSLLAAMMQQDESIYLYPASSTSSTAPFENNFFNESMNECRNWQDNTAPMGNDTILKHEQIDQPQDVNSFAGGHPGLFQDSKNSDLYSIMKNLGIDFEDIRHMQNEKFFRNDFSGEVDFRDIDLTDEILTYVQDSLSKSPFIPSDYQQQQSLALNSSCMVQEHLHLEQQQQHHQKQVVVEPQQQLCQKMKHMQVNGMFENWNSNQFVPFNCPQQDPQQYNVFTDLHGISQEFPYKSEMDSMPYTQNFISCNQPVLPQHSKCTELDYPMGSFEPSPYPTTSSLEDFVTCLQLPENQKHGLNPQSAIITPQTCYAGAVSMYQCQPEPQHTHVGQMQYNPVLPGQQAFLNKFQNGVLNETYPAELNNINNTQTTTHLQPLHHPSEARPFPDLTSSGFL
Method in brief: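 Reporter assay in engineered HepG2 line HG2L7.5c1, whose plasmid carries twenty dioxin responsive elements upstream of firefly luciferase. Treatment lasted 24 h at 37C; ONE-Glo luminescence gauged induction.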

[2] = qHTS assay to identify small molecule antagonists of the retinoic acid receptor (RAR) signaling pathway (AID 1159552; active means well fitted curve in the direction sought with a large enough effect in the repeat runs; an effect the other way counts as inactive or inconclusive; further: nearly all actives have a fitted effect of over 50% in size; further: potency means the concentration at half of the fitted maximal effect)
Method in brief: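 Overnight-plated C3RL4 reporter cells get compound, then retinol to 1 uM final; plates sit 6 hr at 37 C, 5% CO2. A luciferase reagent is added and light output recorded after 30 min at room temperature.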

[3] = qHTS assay to identify small molecule agonists of H2AX (AID 1224845; active means well fitted activation curve with a large enough effect in the signal ratio in the repeat runs, not every such curve was filed as active; the % refers to the signal ratio)
Method in brief: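 Wild-type CHO-K1 cells, plated overnight, exposed 3hr at 37C to 15 concentrations (0.76% DMSO final). Lysed, then HTRF anti-pH2AX (S139) cryptate and anti-H2AX-d2 antibodies, 24 hr room temperature; 665/620 nm emission read.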

[4] = A CellTox Green Cytotoxicity Assay to monitor cytotoxicity in HepG2 cells - 0 hour (AID 1224882; active means well fitted curve in the direction sought with a large enough effect in the repeat runs; an effect the other way counts as inactive or inconclusive; further: nearly all actives have a fitted effect of over 35% in size; further: potency means the concentration at half of the fitted maximal effect)
Method in brief: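 Using 1536-well format, dye-containing HepG2 suspension was seeded, allowed 5 h at 37 C/5% CO2, dosed by pintool with compounds, positive and negative controls, and imaged for fluorescence across 40 h.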

[5] = qHTS assay to identify small molecule HDAC inhibitors (AID 1259364; active means well fitted curve in the direction sought with a large enough effect in the repeat runs; an effect the other way counts as inactive or inconclusive;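 further: wild-type HCT-116 cells with endogenous class I/II HDAC activity; top concentration of the series differs between compounds; nearly all actives have a fitted effect of over 45% in size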)
Method in brief: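 Read-out: luminescence of HDAC-Glo I/II reagent, 30 min RT, reflecting class I/II deacetylase activity in whole HCT-116 cells pre-exposed 2 h to DMSO-dissolved compounds.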

[6] = qHTS assay to identify small molecule agonists of the sonic hedgehog signaling (Shh) pathway (AID 1259368);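 further: NIH/3T3-derived 3T3Gli1-Luc cells carrying a stable Gli1-driven firefly luciferase reporter; nearly all actives have a fitted effect of over 15% in size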
Method in brief: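 A Gli1 transcriptional response element controlled firefly luciferase in 3T3Gli1-Luc cells. Compounds and a positive control were added 4 hr after plating, and cells were incubated a further 24 hr at 37 C before luminescence detection.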

[7] = Caspase-3/7 induction in CHO-K1 cells by small molecules, qHTS assay (AID 1346980; active means well fitted curve in the direction sought with a large enough effect in the repeat runs; an effect the other way counts as inactive or inconclusive; further: nearly all actives have a fitted effect of over 15% in size)
Method in brief: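 Wild-type CHO-K1 cells exposed to compounds for 17hr at 37 C, 5% CO2. Caspase-3/7 activity then measured by Caspase-Glo 3/7 luminescence after 30min at room temperature.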

[8] = target: Acetylcholinesterase (Homo sapiens) (UniProt P22303); experiment: Acetylcholinesterase (AChE) small molecule antagonists: colormetric cell-based qHTS assay (AID 1347395); further: nearly all actives have a fitted effect of over 30% in size
Chain of Acetylcholinesterase (Homo sapiens) (P22303 whole entry, looked up): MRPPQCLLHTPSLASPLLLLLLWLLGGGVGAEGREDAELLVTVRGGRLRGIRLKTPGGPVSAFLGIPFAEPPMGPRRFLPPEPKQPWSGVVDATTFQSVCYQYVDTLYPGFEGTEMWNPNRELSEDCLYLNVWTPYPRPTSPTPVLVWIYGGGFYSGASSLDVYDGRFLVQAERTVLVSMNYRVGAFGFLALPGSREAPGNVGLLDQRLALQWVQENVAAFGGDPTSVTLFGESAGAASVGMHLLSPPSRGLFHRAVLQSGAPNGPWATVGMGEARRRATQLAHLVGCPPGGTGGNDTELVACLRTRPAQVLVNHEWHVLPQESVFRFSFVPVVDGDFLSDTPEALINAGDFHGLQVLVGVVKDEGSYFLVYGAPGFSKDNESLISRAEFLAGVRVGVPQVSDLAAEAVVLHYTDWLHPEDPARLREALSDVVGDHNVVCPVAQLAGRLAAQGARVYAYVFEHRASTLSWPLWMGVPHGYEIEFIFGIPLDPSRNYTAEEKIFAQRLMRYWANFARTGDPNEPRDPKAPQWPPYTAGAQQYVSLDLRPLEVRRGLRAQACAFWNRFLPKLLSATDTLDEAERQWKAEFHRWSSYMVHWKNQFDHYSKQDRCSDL
Method in brief: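 Quantitative HTS in attached SH-SY5Y cells: 30 min compound exposure, then 90 min with acetylthiocholine and DTNB at 37 C; colour from thiocholine reports AChE activity.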

[9] = target: Acetylcholinesterase (Homo sapiens) (UniProt P22303); experiment: Acetylcholinesterase (AChE) small molecule antagonists: enzyme-based qHTS assay (AID 1347397); settings: Potency: AChE enzyme activity inhibition; outcome: AChE enzyme activity inhibition; further: nearly all actives have a fitted effect of over 55% in size
Method in brief: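 Recombinant human AChE (50 mU/mL) preincubated with compound 30 min at room temperature; acetylthiocholine plus DTNB then added, and thiocholine formation read colorimetrically after 10 min at room temperature. DMSO served as vehicle control.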

[10] = target: Acetylcholinesterase (Homo sapiens) (UniProt P22303); experiment: Acetylcholinesterase (AChE) small molecule antagonists: fluorescence cell-based qHTS assay (AID 1347398); settings: Potency: AChE activity; outcome: AChE activity; further: nearly all actives have a fitted effect of over 50% in size
Method in brief: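 SH-SY5Y cells (2000/well), attached overnight, incubated with compound 30 min at 37 C. Acetylthiocholine plus Thiolite Green then added for 40 min at room temperature. Thiocholine fluorescence (Ex/Em 490/520 nm) reports cellular AChE activity.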

[11] = target: Acetylcholinesterase (Homo sapiens) (UniProt P22303); experiment: Acetylcholinesterase (AChE) small molecule antagonists: enzyme-based qHTS assay with human liver microsomes (AID 1347399); settings: Potency: qHTS inhibition; outcome: qHTS inhibition; further: nearly all actives have a fitted effect of over 60% in size
Method in brief: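 Recombinant human AChE (50 mU/mL in the enzyme mix) and human liver microsomes (0.25 mg/mL final) were preincubated with compound and NADPH (0.25 mg/mL final) for 30 min at 37 C. Acetylthiocholine/DTNB was then added; thiocholine was read colorimetrically after 10 min at room temperature.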

[12] = qHTS assay to identify small molecule agonists of the estrogen related receptor (ERR) signaling pathway from Tox21 library (AID 1224849); settings: ERR reporter cell line, ONE-Glo luciferase, 18 h; at 92.4 µM (top of the series) unless noted; further: nearly all actives have a fitted effect of over 15% in size
Method in brief: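 Screening used an NTP-provided ERR luciferase cell line. Compounds in DMSO were added 6 h after seeding and left 18 h at 37 C before a 30 min ONE-Glo step and luminescence reading.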

[13] = Caspase-3/7 induction in HepG2 cells by small molecules, qHTS assay (AID 1346978; active means well fitted curve in the direction sought with a large enough effect in the repeat runs; an effect the other way counts as inactive or inconclusive; further: nearly all actives have a fitted effect of over 15% in size)
Method in brief: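 Wild-type HepG2 cells, 2,000/well, settled 5 hr at 37 C and 5% CO2, then compound-treated for 17 hr; caspase-3/7 activity read by luminescent Caspase-Glo 3/7 after 30 min at room temperature.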

[14] = qHTS assay to identify small molecule antagonists of the estrogen related receptor (ERR) signaling pathway (AID 1224819; active means well fitted curve in the direction sought with a large enough effect in the repeat runs; an effect the other way counts as inactive or inconclusive;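 further: luminescence from an ERR-driven luciferase reporter measured with One-Glo reagent; nearly all actives have a fitted effect of over 50% in size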)
Method in brief: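 Luminescence readout (One-Glo, 30 min, RT) of ERR cell line after 18 h compound exposure at 37 C; cells seeded 2,000/well, pre-incubated 6 h, compounds pinned from DMSO stocks.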

[15] = qHTS assay to identify small molecule agonists of the estrogen related receptor (ERR) signaling pathway (AID 1224820; active means well fitted curve in the direction sought with a large enough effect in the repeat runs; an effect the other way counts as inactive or inconclusive)
Method in brief: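 ERR reporter cell line (from NTP), 2,000 cells/well, incubated 6 h before compound addition, then 18 h at 37 C. Luminescence measured 30 min after One-Glo reagent at room temperature.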

[16] = tested on: estrogen-related receptor alpha (ERRalpha) with PGC-1alpha coactivator, human; experiment: qHTS assay to identify small molecule antagonists of the estrogen related receptor signaling pathway with the pleiotropic PPARgamma coactivator (PGC) (AID 1224821);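 further: lower luminescence signal means antagonism of PGC/ERR signalling; nearly all actives have a fitted effect of over 50% in size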
Method in brief: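 PGC/ERR reporter cell line, plated 6 h before compound addition, then exposed 18 h at 37 °C. Luciferase activity read by luminescence 30 min after One-Glo addition; decrease indicates antagonism.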

[17] = qHTS assay to identify small molecule antagonists of the estrogen related receptor signaling pathway with the pleiotropic PPARgamma coactivator (PGC) cell viability counter screen (AID 1224822; active means well fitted curve in the direction sought with a large enough effect in the repeat runs; an effect the other way counts as inactive or inconclusive;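 further: viability read after 17.5 h compound exposure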)
Method in brief: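 PGC/ERR cells were plated at 2,000 per well and allowed 6 h to settle before compound addition. Following 17.5 h at 37 C, CellTiter-Fluor reagent was added and fluorescence was read 30 min later.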
On the % scale 0 is the no-effect control and ±100 the full control effect.

OCC(c1ccc(Cl)cc1)c1ccc(Cl)cc1
active: Potency (Aromatase (Homo sapiens)) 30.6 µM | Potency [2] 43.3 µM
inactive: Potency [1] | Potency [3] | Potency [4] | outcome [5] | outcome [6] | outcome [7] | Potency [8] | Potency [9] | Potency [10] | Potency [11]

c1ccc2c(c1)Sc1ccccc1N2CC1CN2CCC1CC2 (configuration not stated)
active: Potency [2] 29.8 µM
inactive: Potency [1] | activity change, positive = activation [12] -49.8% [at 42.5 µM] | Potency [4] | outcome [5] | outcome [6] | outcome [7] | Potency [8] | Potency [9] | Potency [10] | Potency [11]

C[C@]12CC[C@@H](O)C[C@@H]1CC[C@@H]1[C@@H]2CC[C@]2(C)C(=O)CC[C@@H]12
inactive: Potency [3] | Potency [4] | outcome [5] | outcome [6] | Potency [13] | outcome [7]

Brc1cc(Br)cc(Br)c1
inactive: Potency [3] | activity change, positive = activation [12] -1.12% | Potency [13] | Potency [8] | Potency [10] | Potency [11]

Nc1ccc(Cl)cc1[N+](=O)[O-]
inactive: Potency (Aromatase (Homo sapiens)) | Potency [2] | Potency [3] | Potency [8] | Potency [9] | Potency [10] | Potency [11]

O=C(Nc1ccccc1-c1ccc(Cl)cc1)c1cccnc1Cl
active: Potency [4] 41.2 µM
inactive: Potency [2] | Potency [14] | Potency [15] | Potency [16] | Potency [17] | Potency [3] | activity change, positive = activation [12] -31.8% | outcome [5] | outcome [6] | Potency [13] | outcome [7] | Potency [8] | Potency [9] | Potency [10] | Potency [11]

CCN(CC)C(=O)Cl
inactive: Potency [3] | activity change, positive = activation [12] -1.51% | Potency [4] | outcome [5] | outcome [6] | Potency [13] | outcome [7] | Potency [8] | Potency [9] | Potency [10] | Potency [11]

Oc1c(I)cc(I)cc1I
inactive: Potency [3] | activity change, positive = activation [12] -24.5% | Potency [4] | outcome [5] | outcome [6] | Potency [13] | outcome [7] | Potency [8] | Potency [9] | Potency [10] | Potency [11]

C1=CC2C3C=CC(C3)C2C1 (configuration not stated)
inactive: Potency (Aromatase (Homo sapiens)) | Potency [2] | Potency [8] | Potency [9] | Potency [10] | Potency [11]

CCCCCCCC#N
inactive: Potency (Aromatase (Homo sapiens)) | Potency [2] | Potency [3] | Potency [13] | Potency [8] | Potency [9] | Potency [10] | Potency [11]

c1ccncc1
inactive: Potency (Aromatase (Homo sapiens)) | Potency [1] | Potency [13] | outcome [8] | outcome [9] | outcome [10] | outcome [11]

Brc1ccc(-c2ccccc2)cc1
inactive: Potency (Aromatase (Homo sapiens)) | Potency [2] | Potency [8] | Potency [9] | Potency [10] | Potency [11]
